Test results taken from PubChem BioAssay (Tox21).
Records with an inconclusive call do not appear. Activity calls are given as the source filed them. Unless noted, calls come from the whole dose curve; as a rule, active = well fitted curve in the direction sought with a large enough effect in the repeat runs; inconclusive = weak or mixed curves; inactive = no such curve, though single readings can be large; an effect the other way counts as inactive or inconclusive.

Legend:
[1] = qHTS RealTime-Glo MT Cell Viability Assay in HepG2 cells - 32 hour (AID 1224877); note: nearly all actives have a fitted effect of over 55% in size
Procedure, shortened: (§1)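 Cell number in HepG2 cultures estimated from NanoLuc luminescence generated by metabolic reduction of a prosubstrate by living cells. The homogeneous, nonlytic format allowed repeated reads at 0, 8, 16, 24, 32 and 40 h of compound exposure.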

[2] = A CellTox Green Cytotoxicity Assay to monitor cytotoxicity in HepG2 cells - 24 hour (AID 1224878); note: nearly all actives have a fitted effect of over 45% in size
Procedure, shortened: (§2)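 Continuous culture of HepG2 cells with a membrane-impermeant DNA dye; rising fluorescence marks dead cells. Compound exposure lasted up to 40 h at 37 C, with reads every 8 h from 0 h.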

[3] = A CellTox Green Cytotoxicity Assay to monitor cytotoxicity in HepG2 cells - 40 hour (AID 1224879); note: nearly all actives have a fitted effect of over 40% in size
Procedure, shortened: as §2

[4] = qHTS RealTime-Glo MT Cell Viability Assay in HEK293 cells - 0 hour (AID 1224880); note: top concentration of the series differs between compounds; nearly all actives have a fitted effect of over 45% in size
Procedure, shortened: (§3)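 qHTS format; HEK293 cells with NanoLuc/prosubstrate reagent, 37 C/5% CO2 for 5 h pre-dosing; compounds 23 nL in DMSO; luminescence at each time point reflects viable cells.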

[5] = A CellTox Green Cytotoxicity Assay to monitor cytotoxicity in HEK293 cells - 32 hour (AID 1224881); note: nearly all actives have a fitted effect of over 40% in size
Procedure, shortened: (§4)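 Each value comes from one timepoint of a single continuous run in which HEK293 cells with CellTox Green were exposed to compound for up to 40 h at 37 C, dye fluorescence rising with cell death.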

[6] = A CellTox Green Cytotoxicity Assay to monitor cytotoxicity in HepG2 cells - 0 hour (AID 1224882); note: nearly all actives have a fitted effect of over 35% in size
Procedure, shortened: as §2

[7] = A CellTox Green Cytotoxicity Assay to monitor cytotoxicity in HepG2 cells - 32 hour (AID 1224883); note: nearly all actives have a fitted effect of over 50% in size
Procedure, shortened: as §2

[8] = A CellTox Green Cytotoxicity Assay to monitor cytotoxicity in HEK293 cells - 8 hour (AID 1224884); note: nearly all actives have a fitted effect of over 35% in size
Procedure, shortened: as §4

[9] = qHTS RealTime-Glo MT Cell Viability Assay in HepG2 cells - 16 hour (AID 1224885); note: nearly all actives have a fitted effect of over 50% in size
Procedure, shortened: as §1

[10] = qHTS RealTime-Glo MT Cell Viability Assay in HEK293 cells - 8 hour (AID 1224887); note: top concentration of the series differs between compounds; nearly all actives have a fitted effect of over 50% in size
Procedure, shortened: as §3

[11] = A CellTox Green Cytotoxicity Assay to monitor cytotoxicity in HEK293 cells - 16 hour (AID 1224888); note: nearly all actives have a fitted effect of over 35% in size
Procedure, shortened: as §4

[12] = qHTS RealTime-Glo MT Cell Viability Assay in HepG2 cells - 0 hour (AID 1224889); note: nearly all actives have a fitted effect of over 50% in size
Procedure, shortened: as §1

[13] = A CellTox Green Cytotoxicity Assay to monitor cytotoxicity in HepG2 cells - 8 hour (AID 1224890); note: nearly all actives have a fitted effect of over 45% in size
Procedure, shortened: as §2

[14] = qHTS assay to identify small molecule antagonists of the estrogen receptor alpha (ER-alpha) signaling pathway using the BG1 cell line in the presence of 0.1 nM 17-beta-estradiol - cell viability counter screen (AID 1259241); note: nearly all actives have a fitted effect of over 40% in size
Procedure, shortened: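 CellTiter-Fluor read (30 min, 37C) on ER-alpha/ERE-luc VM7Luc4E2 cells; 22 hr compound treatment; agonist 0.1 nM E2 final; same-well multiplex.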

[15] = target: Estrogen receptor (Homo sapiens) (UniProt P03372); assay: qHTS assay to identify small molecule antagonists of the estrogen receptor alpha (ER-alpha) signaling pathway using the BG1 cell line in the presence of 0.1 nM 17-beta-estradiol (AID 1259244); note: nearly all actives have a fitted effect of over 50% in size
Procedure, shortened: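 Quantitative high-throughput screen in VM7Luc4E2 cells: compound plus 0.1 nM E2 (final), 22 h, 37C, 5% CO2; ONE-Glo added, 30 min room temperature, luminescence measured.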

[16] = qHTS assay to identify small molecule HDAC inhibitors (AID 1259364); note: top concentration of the series differs between compounds; nearly all actives have a fitted effect of over 45% in size
Procedure, shortened: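 Endogenous HDAC class I/II activity was measured in wild-type HCT-116 cells by HDAC-Glo luminescence after 2 h compound treatment.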

[17] = qHTS assay to identify small molecule antagonists of the androgen receptor (AR) signaling pathway using the MDA cell line in the presence of 0.5 nM R1881 - cell viability counter screen (AID 1259242); note: nearly all actives have a fitted effect of over 45% in size
Procedure, shortened: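 Fluorescence from CellTiter-Fluor, which reports protease activity of live cells, was read 30 min after reagent addition to MDA-kb2 cells that had been incubated 16 hr with compound and 0.5 nM R1881.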

[18] = target: Androgen receptor (Homo sapiens) (UniProt P10275); assay: qHTS assay to identify small molecule antagonists of the androgen receptor (AR) signaling pathway using the MDA cell line in the presence of 0.5 nM R1881 (AID 1259243); note: nearly all actives have a fitted effect of over 50% in size
Procedure, shortened: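 Inhibition of R1881 (0.5 nM final) induced reporter signal was measured in human MDA-kb2 cells; note the MMTV promoter also responds to GR. Exposure lasted 16 hr at 37C.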

[19] = qHTS RealTime-Glo MT Cell Viability Assay in HEK293 cells - 24 hour (AID 1224886)
Procedure, shortened: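 Homogeneous bioluminescent viability format in HEK293 cells (600 cells/well). Following 5 h at 37 C/5% CO2, 23 nL compound was pintooled; the signal was measured repeatedly during 40 h incubation.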

[20] = qHTS assay to identify small molecule phospholipidosis (PLD) inducers (AID 1259344; active = well fitted curve in the direction sought with a large enough effect; an effect the other way counts as inactive or inconclusive)
Procedure, shortened: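 HepG2 cells, 900/well, treated with compound plus LipidTOX Red for 24 h at 37 C; amiodarone positive and DMSO negative controls. Fixed with paraformaldehyde/Hoechst, then high-content imaging scored LipidTOX pit count and integrated intensity per well and per cell.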

Measured: Potency

Androgen receptor (Homo sapiens), sequence (P10275 whole entry, looked up): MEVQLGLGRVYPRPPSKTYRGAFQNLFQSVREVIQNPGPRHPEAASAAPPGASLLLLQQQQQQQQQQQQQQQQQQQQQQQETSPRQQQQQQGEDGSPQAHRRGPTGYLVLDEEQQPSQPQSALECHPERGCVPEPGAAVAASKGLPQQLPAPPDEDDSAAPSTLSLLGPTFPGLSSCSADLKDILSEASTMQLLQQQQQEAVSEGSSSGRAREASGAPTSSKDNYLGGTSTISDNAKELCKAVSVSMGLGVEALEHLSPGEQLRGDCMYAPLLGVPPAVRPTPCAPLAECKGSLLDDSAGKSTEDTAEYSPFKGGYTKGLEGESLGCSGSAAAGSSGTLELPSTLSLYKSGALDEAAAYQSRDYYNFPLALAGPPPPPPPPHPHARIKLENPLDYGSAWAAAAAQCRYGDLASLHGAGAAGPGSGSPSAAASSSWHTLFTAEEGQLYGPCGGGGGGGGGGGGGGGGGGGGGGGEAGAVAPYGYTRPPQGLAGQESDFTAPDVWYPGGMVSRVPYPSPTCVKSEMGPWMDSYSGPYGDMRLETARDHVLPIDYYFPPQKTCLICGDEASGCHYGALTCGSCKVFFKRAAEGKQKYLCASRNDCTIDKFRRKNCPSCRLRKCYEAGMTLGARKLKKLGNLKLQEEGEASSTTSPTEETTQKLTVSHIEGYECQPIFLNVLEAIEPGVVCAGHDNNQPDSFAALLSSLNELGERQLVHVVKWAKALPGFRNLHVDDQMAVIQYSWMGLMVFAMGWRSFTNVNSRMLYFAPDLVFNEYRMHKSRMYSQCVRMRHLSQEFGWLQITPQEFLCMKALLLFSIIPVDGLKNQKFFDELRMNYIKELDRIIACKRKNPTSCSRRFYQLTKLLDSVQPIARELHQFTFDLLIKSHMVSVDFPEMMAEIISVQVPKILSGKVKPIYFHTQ
Estrogen receptor (Homo sapiens), sequence (P03372 whole entry, looked up): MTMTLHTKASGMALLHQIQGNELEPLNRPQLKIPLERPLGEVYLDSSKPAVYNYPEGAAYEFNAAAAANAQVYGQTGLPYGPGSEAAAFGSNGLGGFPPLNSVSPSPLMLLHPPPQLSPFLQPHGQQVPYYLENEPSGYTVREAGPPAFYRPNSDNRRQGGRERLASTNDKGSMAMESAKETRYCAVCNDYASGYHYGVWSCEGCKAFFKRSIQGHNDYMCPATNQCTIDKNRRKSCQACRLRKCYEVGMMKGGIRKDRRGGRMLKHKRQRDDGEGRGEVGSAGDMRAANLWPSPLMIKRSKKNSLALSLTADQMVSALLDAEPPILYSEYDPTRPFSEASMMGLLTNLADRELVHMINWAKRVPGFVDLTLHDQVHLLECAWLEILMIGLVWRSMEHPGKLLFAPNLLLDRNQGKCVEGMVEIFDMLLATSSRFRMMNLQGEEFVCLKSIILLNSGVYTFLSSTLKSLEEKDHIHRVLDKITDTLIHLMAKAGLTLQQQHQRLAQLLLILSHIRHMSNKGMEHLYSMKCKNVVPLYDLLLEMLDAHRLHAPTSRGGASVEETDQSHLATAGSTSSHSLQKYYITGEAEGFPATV

COc1cc(S(N)(=O)=O)cc(C(=O)O)c1OC
inactive: [1] | [2] | [3] | [4] | [5] | [6] | [7] | [8] | [9] | [10] | [11] | [12] | [13] | [14] | [15] | [16]

O=C1c2ccccc2C(=O)N1CO
inactive: [1] | [2] | [3] | [4] | [5] | [6] | [7] | [8] | [9] | [11] | [12] | [13] | [14] | [17] | [18] | [15] | [16]

CCc1ncc(C)[nH]1
inactive: [1] | [2] | [3] | [4] | [5] | [6] | [7] | [8] | [9] | [10] | [11] | [12] | [13] | [14] | [17] | [18] | [16]

Cc1ccc(NC(N)=O)cc1
inactive: [1] | [2] | [3] | [4] | [5] | [6] | [8] | [9] | [19] | [10] | [11] | [12] | [13] | [14] | [17] | [15] | [16]

CC(O)CCCCn1c(=O)c2c(ncn2C)n(C)c1=O (centres undefined)
inactive: [1] | [2] | [3] | [4] | [5] | [6] | [8] | [9] | [19] | [10] | [11] | [12] | [13] | [14] | [17] | [15] | [20] | [16]

CNCCc1ccccn1
inactive: [1] | [2] | [3] | [4] | [5] | [6] | [7] | [9] | [19] | [10] | [11] | [12] | [13] | [14] | [20] | [16]

C=CC(C)(CCC=C(C)C)OC(=O)C(C)C (centres undefined)
inactive: [1] | [2] | [3] | [4] | [5] | [6] | [7] | [9] | [19] | [11] | [12] | [13] | [14] | [15] | [16]

CCCCCC(CC)OC(=O)CCCOc1ccc(Cl)cc1Cl (centres undefined)
inactive: [1] | [2] | [3] | [4] | [5] | [6] | [7] | [19] | [10] | [11] | [12] | [13] | [17] | [16]

Nc1nc(Cl)cc(Cl)n1
inactive: [1] | [2] | [3] | [4] | [5] | [6] | [7] | [9] | [19] | [10] | [11] | [12] | [13] | [14] | [17] | [15] | [16]

COCCCOc1cc(C[C@@H](C[C@H](N)[C@@H](O)C[C@H](C(=O)NCC(C)(C)C(N)=O)C(C)C)C(C)C)ccc1OC
inactive: [1] | [2] | [3] | [4] | [5] | [6] | [7] | [9] | [19] | [10] | [11] | [12] | [13] | [14] | [17] | [15] | [16]

O=C[C@@H](O)[C@H](O)[C@H](O)CO
inactive: [1] | [2] | [3] | [4] | [5] | [6] | [8] | [9] | [19] | [10] | [11] | [12] | [13] | [14] | [17] | [18] | [16]

CC(C)(O)c1ccc(C(C)(C)O)cc1
inactive: [1] | [2] | [3] | [4] | [5] | [6] | [8] | [9] | [19] | [10] | [11] | [12] | [13] | [14] | [17] | [15]

N#Cc1cc(NC(=O)C(=O)O)c(Cl)c(NC(=O)C(=O)O)c1
inactive: [1] | [2] | [3] | [4] | [5] | [6] | [8] | [9] | [19] | [10] | [11] | [12] | [13] | [14] | [17] | [18] | [15] | [16]

O=P(O)(O)C(O)(Cc1cccnc1)P(=O)(O)O
inactive: [1] | [2] | [3] | [4] | [5] | [6] | [8] | [9] | [19] | [10] | [11] | [12] | [13] | [14] | [17] | [15] | [20] | [16]

C[Si](C)(C)O[Si](O)(O)O
inactive: [1] | [2] | [3] | [4] | [5] | [6] | [7] | [9] | [19] | [10] | [11] | [12] | [13] | [17] | [15] | [16]
